Laboratory results reported in PubChem BioAssay AID1851 (National Center for Advancing Translational Sciences (NCATS), 2009).
Hit rate of the full screen: of about 16,000 compounds, about 4,000 (25%) were called active. About 26% were inconclusive and are not listed. The call rests on the fitted dose curve; in most records, active means well fitted curve in the direction sought with a large enough effect; inconclusive means small, poorly fitted or top-dose-only effect, or effect the other way; inactive means no such curve, though single readings can be large or run the other way. These entries were drawn from the full list.

The compounds below were run against Cytochrome P450 2C9 (Homo sapiens) (UniProt P11712) (assay: Cytochrome panel assay with activity outcomes). Details: recombinant CYP, pro-luciferin dealkylation, luminescence, p450-cyp2c9; series mostly up to 57.1 µM; activity, negative = inhibition: at the top concentration.
Cytochrome P450 2C9 (Homo sapiens), sequence (P11712 whole entry, looked up): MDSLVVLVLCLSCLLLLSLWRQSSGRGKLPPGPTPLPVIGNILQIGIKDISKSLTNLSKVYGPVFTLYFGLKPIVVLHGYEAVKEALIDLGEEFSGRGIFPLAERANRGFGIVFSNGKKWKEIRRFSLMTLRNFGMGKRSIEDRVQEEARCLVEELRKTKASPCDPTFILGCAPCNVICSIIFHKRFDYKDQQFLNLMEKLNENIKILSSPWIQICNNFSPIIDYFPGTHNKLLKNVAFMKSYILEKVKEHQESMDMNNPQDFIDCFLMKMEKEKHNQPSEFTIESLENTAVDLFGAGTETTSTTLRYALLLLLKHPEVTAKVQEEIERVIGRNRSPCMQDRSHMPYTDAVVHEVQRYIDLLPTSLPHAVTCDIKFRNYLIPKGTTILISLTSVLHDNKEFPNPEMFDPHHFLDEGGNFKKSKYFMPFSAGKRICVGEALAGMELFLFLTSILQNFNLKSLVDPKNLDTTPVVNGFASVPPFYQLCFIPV
On the % scale 0 is the no-effect control and ±100 the full control effect.

activity, negative = inhibition, inactive:
Oc1ccccc1-c1nnc(-c2ccc(C(F)(F)F)cc2)o1 -14.7%
COCC(=O)N1CCC2(CC1)CN(C(c1ccccc1)c1ccccc1)C2 6.75%
CN1CCN(c2ncc3nc(-c4cn(C)c5ccccc45)c(=O)n(-c4ccccc4)c3n2)CC1 -8.3%
Cc1ccc(N=Nc2c(=O)[nH]n3c(C)cc(C)nc23)cc1 -17%
CC(=O)OC[C@H]1O[C@@H](O/N=C(\C)CCN2CCc3nc(-c4ccccc4)c(-c4ccccc4)cc3C2)[C@H](OC(C)=O)[C@@H](OC(C)=O)[C@H]1OC(C)=O 4.27% [at 11.4 µM]
CN(Cc1ccco1)c1cc(-c2ccc3c(c2)OCO3)ncn1 -13% [at 2.29 µM]
CNc1ncncc1-c1ccc(C(=O)N(C)C)cc1 -6.73% [at 2.29 µM]
C[n+]1ccc(/C=C/c2ccc(Br)cc2)cc1 -1.18%
CCC1(C)Nc2ccccc2C(=O)N1O (stereo not drawn) 12.4%
O=C(Nc1ccc(F)cc1Cl)c1ccc2c(=O)n3c(nc2c1)CCCCC3 -38.3%
COc1cccc(NC(=O)C2c3cc(OC)c(OC)cc3C(=O)N(C)C2c2cccnc2)c1 (stereo not drawn) -19.8%
O=C(Cn1ccc2ccccc2c1=O)N1CCN(c2cccc(Cl)c2)CC1 17.4%
Clc1ccccc1-c1nc(-c2ccncc2)no1 -19.4% [at 11.4 µM]
O=c1[nH]cc(CS(=O)(=O)Cc2c[nH]c(=O)[nH]c2=O)c(=O)[nH]1 -2.59% [at 11.4 µM]
CC(C)(C)CC(C)(C)c1ccc(O)c(C[N+](C)(C)[O-])c1 0.733% [at 11.4 µM]
O=C(CSc1nc2ccc([N+](=O)[O-])cc2s1)c1ccc2ccccc2c1 -5.5% [at 11.4 µM]
O=S(=O)(O)c1ccc(N=Nc2ccc3c(S(=O)(=O)O)cccc3c2O)c2ccccc12 -12.3% [at 11.4 µM]
CN(C)c1ncc2nc(-c3cccs3)c(=O)n(-c3ccccc3)c2n1 -16.4%
COc1ccc(-n2c(=O)c(-c3ccccc3)nc3cncnc32)cc1 -26.2%
COc1ccc(-n2c(=O)c(-c3cccs3)nc3cncnc32)cc1 -4.83%
O=c1c(-c2ccc(F)cc2)nc2cncnc2n1-c1ccccc1 -21.2%
CCOC(=O)N/N=C1/C[C@@H](O)[C@@H](O)[C@@H]2[C@@H]3C(=O)N(C4CCCCC4)C(=O)[C@H]3CC[C@H]12 -8.52% [at 11.4 µM]
COc1nc(Oc2ccc(/C=N/O)cc2)nc(N(C)C)n1 3.8%
C[C@H]1CC(C)(C)C[C@@](OCCN2CCCCC2)(c2ccccc2)C1 5.46% [at 11.4 µM]
O=S(=O)(/N=C(/Nc1ccccn1)c1ccccc1)c1ccccc1 -21.9%
CN(CCO)Cc1ncccc1O -2.29% [at 11.4 µM]
c1ccc2c(CN3CCN(Cc4c[nH]c5ccccc45)CC3)c[nH]c2c1 -0.0395% [at 11.4 µM]
COc1ccccc1CNc1ncnc2ccc(-c3ccc(C(=O)N(C)C)cc3)cc12 0.573% [at 2.29 µM]
COc1ccccc1CNc1ccnc(-c2ccc(C(=O)N(C)C)cc2)n1 -10.3% [at 2.29 µM]
NC1=C(O)C(=O)[C@H](c2c[nH]c3ccc(OCc4ccccc4)cc23)O1 -27.4% [at 11.4 µM]
O=C(O)[C@@H]1[C@@H](C(=O)NCc2ccccn2)[C@@H]2C=C[C@@H]1O2 1.33% [at 11.4 µM]
CC(C)C(=O)N[C@H]1CCCN1C(=O)/C=C\c1ccccc1 -2.39% [at 11.4 µM]

AC50, active:
Nc1nc(SCC(=O)Nc2ccccc2Sc2ccc(Cl)cc2)n[nH]1 1 µM
CNc1cc(NS(=O)(=O)c2ccc(N)cc2)nc(NC)n1 2 µM
CC[C@H](c1ccc(O)cc1)[C@@H](CC)c1ccc(O)cc1 5.01 µM
COC(=O)C1=C(C)NC(C)=C([N+](=O)[O-])[C@H]1c1ccccc1C(F)(F)F 2 µM
O=C(Nc1ccccc1C(=O)O)c1ccc2ccccc2n1 8.91 µM
CCOC(=O)c1c(-c2ccccc2)csc1NC(=O)c1cccc(N2C(=O)CCC2=O)c1 0.316 µM
O=[N+]([O-])c1ccc(/C=N/n2c(COc3ccccc3)n[nH]c2=S)cc1 2.82 µM
Cc1ccc(NS(=O)(=O)c2cc(C(=O)NCc3ccccn3)ccc2Cl)cc1 17.8 µM
COCCNc1nc(SCc2ccccc2)nc2sc3c(c12)CCC3 3.16 µM
Cc1ccc(NC(=O)Cn2nc([N+](=O)[O-])c(Br)c2C)cc1C 14.1 µM
COc1cccc(Cn2c(=O)cnc3cncnc32)c1 31.6 µM
COc1ccc(C(=O)NC(=S)NCc2ccccc2)cc1 15.8 µM
C=CCN1CCN(c2nc3ccccc3nc2C#N)CC1 20 µM
COc1ccc2[nH]cc(CCNc3ncnc4ccc(-c5ccc(C(=O)N(C)C)cc5)cc34)c2c1 0.251 µM
FC(F)(F)c1ccc(N2CCOCC2)c(Nc2nc3ccccc3n3cnnc23)c1 15.8 µM

AC50, inactive:
N#Cc1cccc(NC(=O)N2CCC3(CC2)CCN(C(=O)c2cccc(F)c2)CC3)c1
